Values joined by “and” are separate entries in the source; they are usually repeats but may differ in a detail not shown here. Identical values can stand only once. Results filed as inconclusive are left out. A number with no mark means an inactive call. Active and inactive are the calls of the source. Calls follow the shape of the dose curve; as a rule, active = well fitted inhibition curve with a large enough effect; inconclusive = small, poorly fitted or top-dose-only effect; inactive = no such curve, though single readings can be large or run the other way.
Biological target: Nicotinamide N-methyltransferase (Homo sapiens) (UniProt P40261)
Test: qHTS Assay for Inhibitors of N-terminal methyltransferase 1 (NTMT1): NNMT MTaseGlo counterscreen assay;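 as to activity change, negative = inhibition: plate controls were DMSO without inhibitor for no effect and no-enzyme control for full effect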
Conditions: NNMT enzyme, MTase-Glo luminescence counterscreen; series mostly up to 57.1 µM; activity change, negative = inhibition: at the top concentration
Summary of the method: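 Luminescent MTase-Glo read-out of SAH from nicotinamide methylation: 1 µM nicotinamide, 100 µM SAM, 125 nM NNMT, 30 min RT after ~15 min compound preincubation. Values normalized to no-enzyme/DMSO controls, Hill-fitted.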
Potency is read from the fitted curve at half-maximal effect.

Sequence of Nicotinamide N-methyltransferase (Homo sapiens) (P40261 whole entry, looked up): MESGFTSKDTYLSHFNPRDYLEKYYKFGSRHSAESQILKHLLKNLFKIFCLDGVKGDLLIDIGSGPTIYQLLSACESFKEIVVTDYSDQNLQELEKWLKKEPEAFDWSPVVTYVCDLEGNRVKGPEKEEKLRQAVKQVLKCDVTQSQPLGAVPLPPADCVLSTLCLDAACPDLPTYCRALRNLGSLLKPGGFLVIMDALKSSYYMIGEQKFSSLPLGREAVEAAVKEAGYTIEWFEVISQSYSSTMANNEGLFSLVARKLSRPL

Row | Structure (SMILES) | activity change, negative = inhibition | Potency
1 | COC(=O)[C@@H]1[C@H]2C[C@H]3c4[nH]c5ccccc5c4CCN3C[C@@H]2CC[C@@H]1O | -4.61% | 
2 | O=[N+]([O-])c1ccc(-c2nc(-c3ccc(F)cc3)c(-c3ccncc3)[nH]2)cc1 | -15.3% | 
3 | NC(Cc1c[nH]c2ccc(O)cc12)C(=O)O (stereo unspecified) | -8.98% | 
4 | COc1cc2c(NC3CCN(C)CC3)nc(N3CCCCC3)nc2cc1OCCCN(C)C | -16.6% | 
5 | Oc1cc2c(cc1O)CN(C(=S)NCCc1ccc(Cl)cc1)CCC2 | -13.5% | 
6 | COc1cc2c(NC3CCN(CC4CCCCC4)CC3)nc(N3CCCCC3)nc2cc1OCCCN1CCCCC1 | -2.71% | 
7 | OC[C@H]1O[C@H](n2cnc3c(N[C@H]4CCC[C@@H]4O)ncnc32)[C@H](O)[C@@H]1O | 2.19% | 
8 | Nc1nc(=S)c2ncn([C@@H]3O[C@H](CO)[C@@H](O)[C@H]3O)c2[nH]1 | -12.2% [at 38.3 µM] | 
9 | C=CCN1CCc2c(cc(O)c(O)c2Br)[C@@H](c2ccccc2)C1 | -16.5% | 
10 | Nc1nc(Cl)nc2c1ncn2[C@@H]1O[C@H](CO)[C@@H](O)[C@@H]1F | -14.4% [at 114 µM] | 
11 | Nc1nc(F)nc2c1ncn2[C@@H]1O[C@H](CO)[C@@H](O)[C@@H]1O | -13.1% | 
12 | CN1CCN(CCCN2c3ccccc3Sc3ccc(Cl)cc32)CC1 | -16.6% | 
13 | Cc1cccc(/C=C/c2ccccc2)n1 | -14.2% | 
14 | CCCCCCCCCCCCCCCCCC(=O)OC(CC(=O)O)C[N+](C)(C)C (stereo unspecified) | -11.9% | 
15 | Nc1ncnc2c1ncn2[C@@H]1O[C@H](C(=O)N2CCN(CC(=O)Nc3cccc4c3CNC4=O)CC2)[C@@H](O)[C@H]1O | -19.9% | 
16 | CCN(CC)C(C)CN1c2ccccc2Sc2ccccc21 (stereo unspecified) | -2.39% | 
17 | Cc1ccc(O)c(N=Nc2ccccc2)n1 |  | 14.1 µM (active)
18 | C[C@](Cc1ccc(O)c(O)c1)(NN)C(=O)O | -14.1% | 

Row | Structure (SMILES) | activity change, negative = inhibition | Potency
19 | N=C(N)c1ccc(OCCCCCOc2ccc(C(=N)N)cc2)cc1 (tested in a mixture with another compound) | -16.6% | 
20 | N=c1c[n+](N2CCOCC2)[n-]o1 | -13.7% | 
21 | C[C@H](Cc1ccc(O)c(O)c1)[C@@H](C)Cc1ccc(O)c(O)c1 |  | 22.4 µM (active) and 25.1 µM (active)
22 | COc1ccccc1N1CCN(CCN2C(=O)CC3(CCCC3)CC2=O)CC1 | -10.2% | 
23 | O=C(/C=C/c1ccc(O)cc1)c1ccc(O)cc1O | -18.7% | 
24 | CN(C)CCCN1c2ccccc2Sc2ccc(Cl)cc21 | -18.9% | 
25 | Nc1ncnc2c1[nH]c(=S)n2C1OC(CO)C(O)C1O (stereo unspecified) | 25.9% | 
26 | COc1ccccc1CNCCCCCCNCCCCCCCCNCCCCCCNCc1ccccc1OC | -15.9% | 
27 | O=S(=O)(c1cccc2c(Cl)cccc12)N1CCCNCC1 | -28.2% | 
28 | CNC(=O)c1cnn(-c2nc(N)c3ncn([C@@H]4O[C@H](CO)[C@@H](O)[C@H]4O)c3n2)c1 | -9.86% | 
29 | Cc1ccc(S(=O)(=O)/C=C/C#N)cc1 |  | 15.8 µM (active)
30 | OCCNc1ncnc2c1ncn2[C@@H]1O[C@@H](CO)[C@H](O)[C@@H]1O | 31.2% | 
31 | Cn1ncc(S(=O)(=O)Cc2ccccc2)c(Br)c1=O | -13.1% | 
32 | CC[n+]1c(/C=C/C=C2/N(C)c3ccccc3C2(C)C)sc2ccccc21 |  | 15.8 µM (active)
33 | Oc1ccc(O)cc1 |  | 39.8 µM (active)
34 | N[C@@H](Cc1c[nH]c2ccc(O)cc12)C(=O)O |  | inactive
35 | CN(C)CCCN1c2ccccc2Sc2ccccc21 | -9.98% | 
36 | O=C(Nc1ccc([N+](=O)[O-])cc1Cl)c1cc(Cl)ccc1O | -10.7% | 
